Experimental data as given in PubChem BioAssay AID588453 (National Center for Advancing Translational Sciences (NCATS), 2011).
Out of some 390,000 compounds screened, about 4,000 (1%) were called active. Roughly 4% stayed inconclusive and do not appear here. Many of the other results were omitted from the sample, so actives are more common in it than they were. A number with no mark means an inactive call. The call rests on the fitted dose curve; in most records, active means well fitted inhibition curve with a large enough effect; inconclusive means small, poorly fitted or top-dose-only effect; inactive means no such curve, though single readings can be large or run the other way.

Each molecule was assayed against Thioredoxin reductase 1, cytoplasmic (Rattus norvegicus) (UniProt O89049) (assay: qHTS Assay for Inhibitors of Mammalian Selenoprotein Thioredoxin Reductase 1 (TrxR1): qHTS). Conditions: recombinant rTrxR1, NADPH fluorescence consumption, selenite substrate; series mostly up to 114 µM; activity change, negative = inhibition: at the top concentration.
Summary of the method: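 Rat TrxR1 (90 nM in the dispensed reagent) was pre-reduced with 400 uM NADPH for 5 min at room temperature, then incubated with compound for 15 min. After 400 uM selenite was added, NADPH fluorescence (Ex 340/Em 450 nm) was followed for 8 min.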
Further: nearly all actives have a fitted effect of over 65% in size.
On the % scale 0 is the no-effect control and ±100 the full control effect; potency means the concentration at half of the fitted maximal effect.

Thioredoxin reductase 1, cytoplasmic (Rattus norvegicus), sequence (O89049 whole entry, looked up): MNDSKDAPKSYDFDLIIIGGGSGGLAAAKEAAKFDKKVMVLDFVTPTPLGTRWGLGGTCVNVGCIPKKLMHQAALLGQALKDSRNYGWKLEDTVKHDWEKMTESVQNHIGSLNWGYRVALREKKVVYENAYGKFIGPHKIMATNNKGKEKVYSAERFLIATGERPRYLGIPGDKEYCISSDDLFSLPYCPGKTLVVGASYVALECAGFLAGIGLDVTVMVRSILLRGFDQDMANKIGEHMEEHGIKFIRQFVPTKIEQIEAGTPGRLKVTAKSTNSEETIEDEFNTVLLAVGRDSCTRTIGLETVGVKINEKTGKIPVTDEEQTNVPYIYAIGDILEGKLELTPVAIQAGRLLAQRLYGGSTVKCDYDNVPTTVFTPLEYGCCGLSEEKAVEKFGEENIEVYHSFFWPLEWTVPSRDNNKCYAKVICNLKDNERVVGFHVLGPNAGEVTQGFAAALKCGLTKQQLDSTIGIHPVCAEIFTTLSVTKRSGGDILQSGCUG

Compound	activity change, negative = inhibition	Potency
CCCCOc1ccc(C(=O)NO)cc1	16.9%	
O=[N+]([O-])c1ccc(/C=C/c2ccc3cccnc3c2)cc1	5.43%	
O=C(/C=C/c1ccco1)Nc1cccc(-c2nc3ccccc3[nH]2)c1		79.4 µM (active)
C[N+]1(CC(=O)c2cccs2)CCOCC1	0.401%	
CCc1ccc(OCCCn2c(CCCNC(=O)C3CCCCC3)nc3ccccc32)cc1	7.76%	
Cc1cc(O)ccc1NC1=CC(=O)CC(C)(C)C1	-14.1% [at 57.1 µM]	
CC1=C(C)CC2C(=O)N(c3cccc4ccccc34)C(=O)C2C1 (stereo unspecified)		14.1 µM (active)
O=C(CCN1CCc2ccccc2C(O)(c2ccccc2)C1)c1ccc2c(c1)OCCO2 (stereo unspecified)		0.708 µM (active)
Cc1ccc(C)c(NC(=O)C2Cc3ccccc3CN2C(=O)OCc2ccccc2)c1 (stereo unspecified)	0.243%	
COc1ccccc1NC(=O)CSc1nnc(-c2ccoc2C)n1CCc1ccccc1	-4.19%	
Cc1cccc(N2CCN(C3=C(c4ccccc4)C(=O)c4ccccc43)CC2)c1C	3%	
COc1ccc(/C=C/c2ccnc3ccccc23)cc1OC	14.7%	
Cc1nnc(SCC(=O)NCc2cccs2)[nH]c1=O	-32.2% [at 57.1 µM]	
CCn1c(CNC(=O)C23CC4CC(CC(C4)C2)C3)nnc1SCC(=O)Nc1ccc(OC)cc1	-3.1%	
COc1ccc(-c2nc(S(=O)(=O)c3ccccc3)c(N3CCCCC3)o2)cc1	-3.21%	
COc1ccc(/C=C(\NC(=O)c2ccc(OCC(C)C)cc2)C(=O)OCc2ccco2)cc1	-27.7%	
O=C(CSc1nnc(-c2cccnc2)n1Cc1ccco1)c1ccc(Cl)c(Cl)c1		44.7 µM (active)
COc1cc(Cl)c(C)cc1NC(=O)CCc1nc2cccnc2n1Cc1cccs1	10.8%	
O=C(CCc1nc(CN2CCN(S(=O)(=O)c3ccc(Br)cc3)CC2)no1)N1CCCCC1	12.7%	
CCc1nc2ccc(C(=O)N3CCN(c4cc(Cl)ccc4C)CC3)cc2nc1CC	9.4% [at 57.1 µM]	
O=C(NCC1CC1)C1(C(F)(F)F)C/C(=C\CCO)CCCO1 (stereo unspecified)	18.4% [at 57.1 µM]	
COc1cccc(NC(=O)COC(=O)/C=C/c2ccco2)c1		39.8 µM (active)
CN(CC(=O)Nc1ccccc1C(F)(F)F)C(=O)Cc1ccccc1F	12.8%	
O=[N+]([O-])c1c(NCCO)cc(Sc2nc3ccccc3s2)c2nonc12		1.12 µM (active)
O=C(NCCCN1CCOCC1)c1ccccc1NS(=O)(=O)c1ccc(F)cc1	12.5% [at 57.1 µM]	
Cc1noc(C)c1NC(=O)Nc1cccc2c1O[C@H](CN(C)C(=O)Nc1ccccc1)[C@@H](C)CN([C@H](C)CO)C2=O	5.71%	

Compound	activity change, negative = inhibition	Potency
CSc1ccccc1NC(=O)CCS(=O)(=O)c1nc(-c2cccs2)cc(C(F)(F)F)n1		14.1 µM (active)
Cc1cccc(C(=O)N2CCc3cc(CNC(=O)Cc4ccc(F)cc4)ccc32)c1	5.2% [at 57.1 µM]	
COc1ccc(CN2C(=O)CC(Cc3ccc(C)cc3)C2=O)cc1OC (stereo unspecified)	-13.1%	
COCCNC(=O)Nc1ccc2nc(-c3ccco3)c(-c3ccco3)nc2c1		3.16 µM (active)
COC(=O)C1=C(C)N(c2ccc(Br)cc2)C(=O)/C1=C\c1ccco1		50.1 µM (active)
CCN1CCN(C(=O)C2CCN(S(=O)(=O)c3cc(Cl)ccc3Cl)CC2)CC1	18.4% [at 57.1 µM]	
Cc1ccccc1-c1nc(CS(=O)(=O)CC(=O)N2CCc3ccccc3C2)c(C)o1		7.94 µM (active)
CCOC(=O)c1ccc(NC(=O)c2c(NCc3cccc(OC)c3)sc3c2CCC3)cc1	17% [at 57.1 µM]	
NC(=O)C[C@@H]1NC(=O)CNC(=O)c2cc([N+](=O)[O-])cc(I)c2NCCC(C(N)=O)NC1=O (stereo partly specified)	-2.64% [at 57.1 µM]	
Cc1cccc(N2CCN(C(=O)CCn3c(=O)c4cccn4c4cccnc43)CC2C)c1 (stereo unspecified)	7.19%	
Cc1ccc2oc(C(=O)Nc3ccc(S(=O)(=O)N4CCCCCC4)cc3)cc(=O)c2c1	24.7%	
Cc1cc(Nc2cc(N3CCN(C)CC3)nc(Sc3ccc(NC(=O)C4CC4)cc3)n2)n[nH]1	-3.3% [at 57.1 µM]	
CCOC(=O)c1ccc(NC(=O)C2CC(=O)N(c3ccc(C(C)C)cc3)C2)cc1 (stereo unspecified)	10.9%	
O=C(/C=C/c1ccc([N+](=O)[O-])o1)NNC(=O)c1ccc(F)cc1		3.16 µM (active)
CCOC(=O)C(=Cc1ccccc1OC)C(=O)OCC		44.7 µM (active)
O=C(CNS(=O)(=O)c1cccs1)N1CCN(c2ccccc2Cl)CC1	18.1%	
COc1ccc(CCN2C(=O)C3CC=C(C)CC3C2=O)cc1OC (stereo unspecified)	20.2%	
Cc1ccc(-c2nc(Cn3c(=O)cc(-c4ccccc4)c4c(C)nn(C)c43)c(C)o2)cc1	16.5% [at 57.1 µM]	
CCCCNC(=O)CN1C(=O)NC(Cc2ccccc2)(Cc2ccccc2)C1=O	-6.76%	
COc1ccc(OC)c(NC(=O)CSc2nc3ccccc3nc2N2CCCCC2)c1	-6.8%	
CSc1oc(-c2cccs2)nc1S(=O)(=O)c1ccc(Br)cc1	12.6%	
COc1ccc(NC(=O)CSc2nc3ccccc3[nH]2)cc1	27.2%	
O=C(OCc1cc(Cl)ccc1OC(F)F)c1cccnc1	19.4%	
COc1ccccc1NC(=O)c1oc2ccccc2c1NC(=O)COc1ccccc1OC	16.3%	
Cc1cc2nn(-c3ccc(Cl)cc3)nc2cc1NC(=O)C(C)C	13.3%	
